This note sets out measurements from PubChem BioAssay (NCI).

The structures appear in SMILES notation. Where “and” joins values, the source holds several entries; their conditions need not be identical. Equal entries are not always repeated. About 83,000 compounds went through this panel and 20% of them were active in at least one assay; those are over-represented in the sample as a whole.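 Growth was measured after 48 h exposure to one concentration of compound in 96-well plates. Values under 10 count as active.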 Calls of active or inactive are those of the source.

In this experiment the test system is HL-60(TB) leukemia. The experiment in a line: NCI-60 one-dose screen, 48 h (100 = growth as untreated, 0 = no growth, -100 = all killed). Conditions: 10 µM unless noted.
As to `CC(C)c1ccc2c(c1)CCC1C2CCCC1(C)NCc1ccccc1` (stereo not given), the growth is 22.9% (inactive).
The value for `COc1cc(CC#N)c([N+](=O)[O-])cc1OC` was 92.6% (inactive).
On to `CC(C)c1ccc(COCc2cc(CN3CCCC3)c(O)c3ncccc23)cc1`, for which the growth is -20.3% (active).
The value for `O=C1c2ccccc2C(=O)c2c(NCCNCCO)ccc(NCCNCCO)c21` was 64.9% (inactive) and 11.4% (inactive) and 2.46% (active); that for `COc1cc(/C=C2\C(=O)N(Cc3ccc(Cl)cc3)c3ccccc32)cc(OC)c1OC` was -13.5% (active).
On to `COc1ccc(Cn2c(Br)c3c(c2-c2cc(OC)c(OC)c(OC)c2)CCc2sc(NC(C)=O)nc2-3)cc1`, for which the growth was 15.2% (inactive).
The value for `CC(C)Sc1ncnc2nc[nH]c12` was 95% (inactive); that for `COc1ccc(-c2ccc(NC(=O)Nc3cccc(C(F)(F)F)c3)c(C)n2)cc1` was 49.7% (inactive).
As for `Cc1nn(-c2ccccc2)c(N2CCOCC2)c1/C=N/N=c1\sc2ccccc2n1C`, the growth was 67.2% (inactive).
The value for `Cc1ccc(NCCN2CCCCC2)c2c(=O)c3ccccc3sc12` was 1.52% (active); that for `O=C1/C(=C\c2cn(-c3ccccc3)nc2-c2ccc(-c3cccs3)cc2)CCc2ccccc21` was 50.2% (inactive).
The same measure for `C(=C\c1nc2ccccc2s1)/c1ccc(N2CCOCC2)s1`: 24% (inactive); for `COc1ccc(-c2ccc(-c3ccc(C(=N)N)s3)s2)cc1`: -61.1% (active); for `Cc1nn(-c2ccc(Cl)cc2)c2ncnc(N/N=C/c3ccccc3O)c12`: -4.93% (active) and 1.67% (active).
The same measure for `COc1ccc(NC(=O)c2cc(OC)c(OC)c(OC)c2)cc1O`: 32.5% (inactive).
Take `Cn1cnc2c(F)c(Nc3ccc(Br)cc3F)c(C(=O)NOCCO)cc21`: the growth is 16.6% (inactive).
As for `COc1ccc(C(=O)c2c(N)nc3n2CCCC3)cc1OC`, the growth is 94.1% (inactive).
The value for `COC(=O)/C=C/c1cc(O)c2c(c1)C(C(=O)OC)C(c1ccc(O)c(O)c1)O2` (stereo not given) was -10.5% (active) and -0.307% (active).
Turning to `O=C(OCC1CCCO1)c1ccc([N+](=O)[O-])cc1` (stereo not given), the growth was 102% (inactive).
The same measure for `N/C(=N\c1nc2ccccc2s1)NC(=O)Nc1ccccc1Cl`: -27.3% (active); for `COc1ccc(OC)c(C(=O)/C=C/c2cc3c(c(OC)c2OC)OCO3)c1`: 48.6% (inactive); for `CCOC(=O)C1C(=O)C=C(c2ccc(OC)cc2)CC1c1sc(N(C)Cc2ccccc2)nc1Cl` (stereo not given): 83% (inactive).
The same measure for `CN(C)CCNc1nc2c3cc(Cl)ccc3nn2c2ccccc12`: 56.1% (inactive); for `Oc1c(Cl)cc(Cl)cc1Sc1cc(Cl)cc(Cl)c1O`: 28% (inactive) and -16.5% (active) and 52.9% (inactive); for `COc1ccc(C(=O)c2cc(OC)c3c(c2)OCO3)cc1O`: 13.4% (inactive).
